The source of these data is PubChem BioAssay AID771 (SRMLSC, 2007).

Among all 3,300 compounds or so, about 55 (2%) were called active.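 The calls were made as follows: active = growth inhibition above 90%, meaning viable cell count by imaging cut by more than 90% versus vehicle controls; inactive = growth inhibition below 90%.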 This excerpt belongs to a sample that is enriched for actives.

This test is described as follows: HT29 colon tumor cell growth inhibition, primary screen, imaging, high content imaging, 48 h, CellTiter-Glo (AID 771).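 As to condensed nuclei: condensed means Hoechst nuclear area under control median minus 1.5 SD.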 The conditions noted are these: HCS imaging cell count, at 10 µM, stronger effect = higher value; for condensed nuclei: measured here: percent cells with condensed nuclei. In general terms: ATP-based viability assays read luminescence as a measure of living cells.

Where [1] appears, read: measured here: ATP CellTiter-Glo viability inhibition.

As for `CNC(=O)Nc1cccc(NC(=O)NC)n1`, the growth inhibition was 24.6% (inactive) and the condensed nuclei came to 0.95%. Further, the growth inhibition under setting [1] came to 6.59%.
With `COC(=O)CSc1nc2sc3c(c2c(=O)n1C1CCCCC1)CCN(C)C3`, the growth inhibition was 31.7% (inactive) and the condensed nuclei is 4.17%. Besides, the growth inhibition under setting [1] amounted to -21.3%.
For `COc1cccc(-c2nc(N3CCN(Cc4ccccc4)CC3)c3ccccc3n2)c1O`, the growth inhibition was -8.14% (inactive) and the condensed nuclei is 2.41%. For the same molecule, the growth inhibition under setting [1] amounted to 0.87%.
For `CCN(CC)c1ccc(-c2nn3c(-c4cccnc4)nnc3s2)cc1` the same measures were 90.1% (active), 4.92% and 75%.
For `N#Cc1ccc(-c2ccc(OCC(O)Cn3nnc4ccccc43)cc2)cc1` (centres undefined), in that order: 10.4% (inactive), 1.87% and -1.94%.
On to `CCCCOc1cccc(-c2nnc(N)s2)c1`, for which the growth inhibition was 2.4% (inactive) and the condensed nuclei was 3.96%. Also, the growth inhibition under setting [1] is -0.17%.
Take `COc1ccccc1Nc1ncnc2c1cnn2-c1cccc(C)c1`: the growth inhibition was 30.4% (inactive) and the condensed nuclei was determined as 2.98%. Further, the growth inhibition under setting [1] stood at -0.29%.
For `CCC1(C)Cc2c(sc3c2c(=O)n(C)c2nnc(SCC(=O)c4ccc(Cl)cc4)n32)CO1` (centres undefined), the growth inhibition was 0.56% (inactive) and the condensed nuclei was 13.8%. The growth inhibition under setting [1] amounted to 9.73%.
For `CCN1CCc2c(C#N)c(N3CCOCC3)nc(NCc3ccccc3)c2C1` the same measures were 21.2% (inactive), 2.32% and 14.1%.
For `CC1(C)Cc2c(c(-c3ccccc3)[nH]c(=O)c2C#N)CS1`, the growth inhibition was 40.9% (inactive) and the condensed nuclei was 3.57%. In addition, the growth inhibition under setting [1] was 27.6%.
As to `Cc1cccc(OCC(=O)N2CCC(N3CCOCC3)CC2)c1`, the growth inhibition is -31.7% (inactive) and the condensed nuclei is 0.89%. For the same molecule, under setting [1], the growth inhibition is -31.1%.
For `Cn1cccc1/C=N/n1cnnc1`, in that order: 13.3% (inactive), 11% and 0.83%.
For `COc1ccc(C(=O)CSC2=C(C#N)C3(CCCCC3)C(C#N)=C(N)N2)cc1` the same measures were 27% (inactive), 7.53% and 4.09%.
For `CC(C)(C)C1CCC2(CC1)C(C#N)=C(SCC(=O)Nc1ccccc1)NC(=O)C2C#N` (centres undefined), in that order: 91.4% (active), 2.13% and 71.8%.
`NC(Cc1ccc(Oc2ccc(O)cc2)cc1)C(=O)O` (centres undefined): the growth inhibition was -13.8% (inactive) and the condensed nuclei worked out at 5.21%.
For `COCc1cc(=O)[nH]c(Nc2nc3ccc(C)cc3o2)n1`, the growth inhibition was 93% (active) and the condensed nuclei came out at 0%. Besides, the growth inhibition under setting [1] was 69.7%.
Turning to `O=C1[C@@H]2[C@H](C(=O)N1O)[C@H]1C=C[C@@H]2C1`, the growth inhibition was 1.8% (inactive) and the condensed nuclei is 1.79%. For the same molecule, the growth inhibition under setting [1] was -19.1%.
On to `O=C1CCC(=O)N1CN(Cc1ccco1)CN1C(=O)CCC1=O`, for which the growth inhibition is -33.3% (inactive) and the condensed nuclei was found to be 2.24%. For the same molecule, under setting [1], the growth inhibition came to -19.2%.
Turning to `CC(NC(=O)c1ccc(=O)oc1)c1ccccc1` (centres undefined), the growth inhibition was 53.4% (inactive) and the condensed nuclei was determined as 5.45%. Also, under setting [1], the growth inhibition was -2.53%.
For `N#CC1=C(N)NC(SCc2ccc(Cl)cc2)=C(C#N)C12CCCCC2` the same measures were 79.6% (inactive), 17.1% and 70.5%.
For `Cc1cccc(-n2ncc3c(NCc4ccco4)ncnc32)c1`, in that order: 90.8% (active), 5.66% and 68.2%.
For `CN(C)CC(O)COc1cccc(OCC(O)CN(C)C)c1` (centres undefined), in that order: 26.5% (inactive), 1.99% and -7%.
With `Cc1ccc2[nH]c3c(NCCN4CCOCC4)ncnc3c2c1`, the growth inhibition was 45.8% (inactive) and the condensed nuclei stood at 3.45%. Besides, the growth inhibition under setting [1] was 24.8%.
For `COC(=O)c1[nH]c2cc(OC)ccc2c1NC(=O)CN1CCC(C(N)=O)CC1` the same measures were 49.4% (inactive), 2.82% and -5.92%.
Regarding `COC(=O)c1cc(Br)c(=O)n(CCc2ccc(F)cc2)c1`, the growth inhibition was 43.4% (inactive) and the condensed nuclei was 1.12%. Also, the growth inhibition under setting [1] came to 17.2%.
For `Nc1ccc(Cl)cc1/C(=N/O)c1ccccc1` the same measures were 33.8% (inactive), 3.59% and -14.5%.
For the molecule `CCCOc1ccc(/C(O)=C2/C(=O)C(=O)N(CCCN3CCOCC3)C2c2ccncc2)cc1` (centres undefined), the growth inhibition is -41.6% (inactive) and the condensed nuclei is 2.83%. For the same molecule, under setting [1], the growth inhibition was -15.8%.
As to `COc1cc(/C=C/C(=O)CC(=O)/C=C/c2ccc(O)c(OC)c2)ccc1O`, the growth inhibition is 95.8% (active) and the condensed nuclei worked out at 35.4%.
In the case of `Cc1ccc2nc(NCc3ccccc3)[nH]c2c1`, the growth inhibition is 87.6% (inactive) and the condensed nuclei was 19.4%. The growth inhibition under setting [1] was 67.4%.
For `N#CC1=C(SCC(=O)c2ccccc2)NC2=C(C(=O)CCC2)C1c1ccco1` (centres undefined) the same measures were 94.2% (active), 25.7% and 71.1%.
For `Cc1ccc(-c2nn(C)c(=O)c3ccccc23)cc1CNC(=O)CSc1nc2ccccc2o1`, in that order: -7.38% (inactive), 1% and -4.16%.
For `O=C(O)c1ccc(C2CCCCC2)cn1` the same measures were -17.2% (inactive), 0.69% and -12.9%.
For `Cc1ccc2[nH]c3c(N4CCOCC4)ncnc3c2c1`, the growth inhibition is 42.1% (inactive) and the condensed nuclei is 0.48%. Further, the growth inhibition under setting [1] was 15.8%.
For `C=CCn1c(N)c(C(=O)Nc2ccccc2)c2nc3ccccc3nc21` the same measures were 90.9% (active), 18.1% and 90.8%.
For `Cc1cc(=O)oc(C)c1C(=O)N[C@@H]1CCCCNC1=O` the same measures were -26.2% (inactive), 2.68% and -3.89%.
`CCc1ccc(NC(=O)CSC2=C(C#N)C(c3ccco3)C3=C(CCCC3=O)N2)cc1` (centres undefined): the growth inhibition is 86.5% (inactive) and the condensed nuclei came out at 11.8%. Besides, the growth inhibition under setting [1] was 58.1%.
Regarding `COc1ccc(/C(O)=C2\C(=O)C(=O)N(c3cc(C)on3)C2c2cccc(OC)c2OC)cc1C` (centres undefined), the growth inhibition is 37.5% (inactive) and the condensed nuclei was determined as 2.33%. The growth inhibition under setting [1] is -6.66%.
